What was measured:
[1] = target: T1, 3-phosphoinositide-dependent protein kinase 1 (Homo sapiens) (UniProt O15530); details: at 0.1 µM;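 further: values are mean inhibition of PDK1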
T1 sequence (whole entry): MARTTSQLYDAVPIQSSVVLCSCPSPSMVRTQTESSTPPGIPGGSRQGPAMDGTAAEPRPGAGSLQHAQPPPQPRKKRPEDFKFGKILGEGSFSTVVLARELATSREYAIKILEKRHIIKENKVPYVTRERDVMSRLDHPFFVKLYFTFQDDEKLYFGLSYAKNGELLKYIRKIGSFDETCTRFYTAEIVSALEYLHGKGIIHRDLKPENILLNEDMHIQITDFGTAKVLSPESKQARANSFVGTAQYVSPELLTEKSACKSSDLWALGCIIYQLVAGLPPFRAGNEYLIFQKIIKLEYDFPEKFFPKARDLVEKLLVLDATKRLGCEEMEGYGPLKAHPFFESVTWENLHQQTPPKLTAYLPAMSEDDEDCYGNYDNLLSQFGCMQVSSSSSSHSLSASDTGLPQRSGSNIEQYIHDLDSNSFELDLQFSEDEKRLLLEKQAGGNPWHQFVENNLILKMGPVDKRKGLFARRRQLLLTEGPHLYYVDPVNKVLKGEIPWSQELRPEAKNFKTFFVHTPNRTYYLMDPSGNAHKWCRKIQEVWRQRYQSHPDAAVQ

[2] = target: cAMP-dependent protein kinase catalytic subunit alpha (Homo sapiens) (UniProt P17612); details: at 0.1 µM
[3] = target: cAMP-dependent protein kinase catalytic subunit alpha (Homo sapiens) (UniProt P17612); details: at 1 µM
[4] = target: Protein kinase C alpha type (Homo sapiens) (UniProt P17252); details: at 0.1 µM
[5] = target: Protein kinase C alpha type (Homo sapiens) (UniProt P17252); details: at 1 µM
[6] = target: Protein kinase C beta type (Homo sapiens) (UniProt P05771); details: at 0.1 µM
Sequence of Protein kinase C beta type (Homo sapiens) (P05771 2-671 limits assumed): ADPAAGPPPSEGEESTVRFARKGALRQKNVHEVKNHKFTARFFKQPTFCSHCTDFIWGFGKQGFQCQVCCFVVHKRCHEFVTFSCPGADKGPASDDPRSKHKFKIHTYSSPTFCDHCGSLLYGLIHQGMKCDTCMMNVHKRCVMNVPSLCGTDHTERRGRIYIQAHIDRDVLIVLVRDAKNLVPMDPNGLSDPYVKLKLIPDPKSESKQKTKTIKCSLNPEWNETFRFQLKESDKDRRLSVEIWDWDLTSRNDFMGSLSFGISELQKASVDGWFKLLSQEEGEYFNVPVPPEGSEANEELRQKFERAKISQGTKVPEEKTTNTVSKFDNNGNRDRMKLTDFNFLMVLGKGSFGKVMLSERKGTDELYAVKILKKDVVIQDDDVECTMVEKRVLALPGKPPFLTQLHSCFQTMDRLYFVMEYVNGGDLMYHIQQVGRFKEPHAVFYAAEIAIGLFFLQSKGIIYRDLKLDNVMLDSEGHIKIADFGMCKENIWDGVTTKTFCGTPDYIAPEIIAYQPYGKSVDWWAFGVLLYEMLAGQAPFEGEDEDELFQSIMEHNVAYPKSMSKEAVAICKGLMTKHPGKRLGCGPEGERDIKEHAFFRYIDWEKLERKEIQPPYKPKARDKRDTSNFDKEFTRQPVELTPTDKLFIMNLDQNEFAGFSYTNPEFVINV

[7] = target: Protein kinase C beta type (Homo sapiens) (UniProt P05771); details: at 1 µM
[8] = target: Protein kinase C eta type (Homo sapiens) (UniProt P24723); details: at 0.1 µM
Sequence of Protein kinase C eta type (Homo sapiens) (P24723 whole entry): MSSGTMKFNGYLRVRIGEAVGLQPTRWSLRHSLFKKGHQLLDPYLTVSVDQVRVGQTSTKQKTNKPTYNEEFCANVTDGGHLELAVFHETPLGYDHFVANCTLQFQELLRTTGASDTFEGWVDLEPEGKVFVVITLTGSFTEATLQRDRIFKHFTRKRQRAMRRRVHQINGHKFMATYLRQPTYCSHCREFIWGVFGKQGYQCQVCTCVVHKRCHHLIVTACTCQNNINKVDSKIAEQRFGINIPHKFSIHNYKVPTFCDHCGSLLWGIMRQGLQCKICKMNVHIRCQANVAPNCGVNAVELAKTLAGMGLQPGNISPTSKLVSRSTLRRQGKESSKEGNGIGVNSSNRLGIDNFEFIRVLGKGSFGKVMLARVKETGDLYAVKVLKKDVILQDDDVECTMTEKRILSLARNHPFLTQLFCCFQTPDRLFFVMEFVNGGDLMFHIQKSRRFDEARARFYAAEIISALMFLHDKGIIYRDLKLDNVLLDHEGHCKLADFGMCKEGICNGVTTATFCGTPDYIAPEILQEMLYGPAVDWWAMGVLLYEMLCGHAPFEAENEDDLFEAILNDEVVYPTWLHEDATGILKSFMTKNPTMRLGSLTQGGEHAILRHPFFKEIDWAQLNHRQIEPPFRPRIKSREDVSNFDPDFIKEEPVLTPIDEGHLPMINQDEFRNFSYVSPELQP

[9] = target: Protein kinase C eta type (Homo sapiens) (UniProt P24723); details: at 1 µM
[10] = target: Protein kinase C gamma type (Homo sapiens) (UniProt P05129); details: at 0.1 µM
[11] = target: Protein kinase C gamma type (Homo sapiens) (UniProt P05129); details: at 1 µM
[12] = target: T2, Protein kinase C iota type (Homo sapiens) (UniProt P41743); details: at 0.1 µM
T2 sequence (whole entry): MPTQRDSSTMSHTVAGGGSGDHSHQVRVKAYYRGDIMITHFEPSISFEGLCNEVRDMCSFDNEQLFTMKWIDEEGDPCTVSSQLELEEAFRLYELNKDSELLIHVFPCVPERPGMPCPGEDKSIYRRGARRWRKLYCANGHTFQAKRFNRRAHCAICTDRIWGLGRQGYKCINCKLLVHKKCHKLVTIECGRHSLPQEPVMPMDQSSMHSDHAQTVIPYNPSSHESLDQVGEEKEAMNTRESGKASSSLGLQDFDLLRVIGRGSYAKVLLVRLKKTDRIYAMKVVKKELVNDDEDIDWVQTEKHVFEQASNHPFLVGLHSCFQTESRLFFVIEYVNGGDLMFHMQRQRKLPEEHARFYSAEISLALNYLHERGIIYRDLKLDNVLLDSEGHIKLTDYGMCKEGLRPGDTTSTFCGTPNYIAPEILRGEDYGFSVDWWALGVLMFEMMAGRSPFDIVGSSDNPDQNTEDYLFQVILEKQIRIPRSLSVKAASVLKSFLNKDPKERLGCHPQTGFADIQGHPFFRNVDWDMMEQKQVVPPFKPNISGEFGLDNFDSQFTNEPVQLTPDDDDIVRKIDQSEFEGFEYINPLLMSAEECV

[13] = target: T2, Protein kinase C iota type (Homo sapiens); details: at 1 µM
[14] = target: Protein kinase C theta type (Homo sapiens) (UniProt Q04759); details: at 0.1 µM
Sequence of Protein kinase C theta type (Homo sapiens) (Q04759 whole entry, looked up): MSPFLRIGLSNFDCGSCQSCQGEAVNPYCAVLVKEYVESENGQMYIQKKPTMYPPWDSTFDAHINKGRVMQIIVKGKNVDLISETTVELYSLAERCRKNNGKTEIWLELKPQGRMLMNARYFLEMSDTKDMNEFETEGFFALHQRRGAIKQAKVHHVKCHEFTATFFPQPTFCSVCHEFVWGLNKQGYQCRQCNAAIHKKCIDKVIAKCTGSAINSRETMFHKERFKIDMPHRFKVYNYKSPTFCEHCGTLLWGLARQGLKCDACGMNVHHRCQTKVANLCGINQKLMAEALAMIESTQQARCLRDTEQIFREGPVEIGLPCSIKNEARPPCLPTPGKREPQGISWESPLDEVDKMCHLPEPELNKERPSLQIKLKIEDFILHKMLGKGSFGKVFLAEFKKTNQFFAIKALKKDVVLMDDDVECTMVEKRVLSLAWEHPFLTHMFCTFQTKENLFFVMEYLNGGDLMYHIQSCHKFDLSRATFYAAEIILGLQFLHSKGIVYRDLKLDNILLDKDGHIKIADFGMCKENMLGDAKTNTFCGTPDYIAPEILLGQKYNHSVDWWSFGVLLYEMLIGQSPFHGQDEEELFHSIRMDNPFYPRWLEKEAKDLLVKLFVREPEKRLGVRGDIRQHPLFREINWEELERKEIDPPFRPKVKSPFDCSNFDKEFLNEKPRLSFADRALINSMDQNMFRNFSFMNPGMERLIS

[15] = target: Protein kinase C theta type (Homo sapiens) (UniProt Q04759); details: at 1 µM
[16] = target: Protein kinase C beta type (Homo sapiens) (UniProt P05771); details: at 0.1 µM; remark: listed apart in the source
[17] = target: Protein kinase C beta type (Homo sapiens) (UniProt P05771); details: at 1 µM; remark: listed apart in the source
[18] = target: T3, Serine/threonine-protein kinase D1 (Homo sapiens) (UniProt Q15139); details: at 0.1 µM
T3 sequence (whole entry): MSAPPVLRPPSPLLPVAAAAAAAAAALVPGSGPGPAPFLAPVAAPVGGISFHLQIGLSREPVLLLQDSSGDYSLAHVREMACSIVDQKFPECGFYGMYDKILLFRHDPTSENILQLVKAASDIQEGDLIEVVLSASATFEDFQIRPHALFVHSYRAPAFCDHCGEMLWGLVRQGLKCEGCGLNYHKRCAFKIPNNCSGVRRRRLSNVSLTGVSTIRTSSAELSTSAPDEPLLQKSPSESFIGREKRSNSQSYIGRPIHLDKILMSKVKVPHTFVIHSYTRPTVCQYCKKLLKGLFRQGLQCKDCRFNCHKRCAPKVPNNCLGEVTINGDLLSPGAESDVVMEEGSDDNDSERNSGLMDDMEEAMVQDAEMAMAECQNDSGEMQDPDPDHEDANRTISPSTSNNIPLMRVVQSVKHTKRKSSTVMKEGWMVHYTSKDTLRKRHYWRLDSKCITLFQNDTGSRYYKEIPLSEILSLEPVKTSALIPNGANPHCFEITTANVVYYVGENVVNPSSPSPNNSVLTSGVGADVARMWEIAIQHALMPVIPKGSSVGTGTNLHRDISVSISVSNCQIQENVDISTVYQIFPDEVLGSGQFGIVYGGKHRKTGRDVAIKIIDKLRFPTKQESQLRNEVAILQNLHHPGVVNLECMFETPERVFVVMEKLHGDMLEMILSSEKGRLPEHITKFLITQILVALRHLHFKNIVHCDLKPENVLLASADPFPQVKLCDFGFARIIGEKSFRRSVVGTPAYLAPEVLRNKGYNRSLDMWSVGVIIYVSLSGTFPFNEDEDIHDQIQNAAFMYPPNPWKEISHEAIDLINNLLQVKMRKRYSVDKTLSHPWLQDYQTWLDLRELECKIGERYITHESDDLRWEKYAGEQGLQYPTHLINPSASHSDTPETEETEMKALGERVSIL

[19] = target: T3, Serine/threonine-protein kinase D1 (Homo sapiens); details: at 1 µM
[20] = target: T4, Serine/threonine-protein kinase D2 (Homo sapiens) (UniProt Q9BZL6); details: at 0.1 µM;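 further: reported percent inhibition values are means, part of the GSK PKIS kinase panel screen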
T4 sequence (whole entry): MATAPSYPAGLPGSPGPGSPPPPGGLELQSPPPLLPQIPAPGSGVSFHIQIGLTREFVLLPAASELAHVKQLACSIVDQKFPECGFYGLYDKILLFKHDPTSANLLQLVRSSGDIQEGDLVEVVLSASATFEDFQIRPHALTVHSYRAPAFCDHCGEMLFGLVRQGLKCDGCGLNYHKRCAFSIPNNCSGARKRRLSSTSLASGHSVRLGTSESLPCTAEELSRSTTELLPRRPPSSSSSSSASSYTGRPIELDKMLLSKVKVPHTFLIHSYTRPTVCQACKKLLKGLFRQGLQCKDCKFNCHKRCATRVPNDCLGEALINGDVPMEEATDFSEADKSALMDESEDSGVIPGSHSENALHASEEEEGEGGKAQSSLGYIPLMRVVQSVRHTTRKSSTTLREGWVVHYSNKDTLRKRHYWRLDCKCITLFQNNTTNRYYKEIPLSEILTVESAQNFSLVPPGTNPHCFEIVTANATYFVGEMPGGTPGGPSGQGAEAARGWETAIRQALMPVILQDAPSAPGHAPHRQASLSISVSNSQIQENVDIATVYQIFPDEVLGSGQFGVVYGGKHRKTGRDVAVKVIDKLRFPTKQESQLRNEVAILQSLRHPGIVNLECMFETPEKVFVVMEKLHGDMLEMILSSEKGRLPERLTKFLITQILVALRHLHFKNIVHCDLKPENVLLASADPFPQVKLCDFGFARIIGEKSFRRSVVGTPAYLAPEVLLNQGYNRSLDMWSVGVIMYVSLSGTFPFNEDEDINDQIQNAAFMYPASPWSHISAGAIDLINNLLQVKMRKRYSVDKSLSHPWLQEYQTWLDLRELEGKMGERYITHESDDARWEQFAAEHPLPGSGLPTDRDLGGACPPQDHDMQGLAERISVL

SMILES | inhibition [1] | inhibition [2] | inhibition [3] | inhibition [4] | inhibition [5] | inhibition [6] | inhibition [7] | inhibition [8] | inhibition [9] | inhibition [10] | inhibition [11] | inhibition [12] | inhibition [13] | inhibition [14] | inhibition [15] | inhibition [16] | inhibition [17] | inhibition [18] | inhibition [19] | inhibition [20]
Oc1cccc(-c2nc(-c3ccccc3)[nH]c2-c2ccncc2)c1 | 4.03% | 2.46% | 6.88% | 0.69% | 3.01% | 2.07% | 8.23% | 2.41% | 9.76% | 2.86% | 5.82% | 1.08% | 0.18% | 2.11% | 3.65% | 0.99% | 7.1% | 3.05% | 5.51% | 3.64%
C[C@@H](Oc1cc(-n2cnc3ccc(OCC4CCN(C)CC4)cc32)sc1C(N)=O)c1ccccc1C(F)(F)F | 0.45% | -0.41% | 1.15% | 0.1% | 9.63% | 0.2% | 5.91% | -5.73% | 5.16% | 3.29% | 7.81% | -1.38% | 0.4% | 2.09% | 19.4% | 2.07% | 18.8% | -0.56% | 12.1% | 2.29%
Cc1ccc(Nc2ccnc(Nc3cccc(C(N)=O)c3)n2)cc1O | 2.89% | -1.93% | -0.05% | -1.9% | 8.24% | 0.32% | 4.35% | 6.2% | 4.32% | 4.85% | 16.4% | 1.56% | -0.31% | 0.93% | 2.94% | 1.81% | 8.28% | -0.94% | 12.1% | -0.15%
Cc1ccc2c(c1)/C(=N/Nc1ccc(S(N)(=O)=O)cc1)C(=O)N2 | 0.19% | 0.27% | 1.28% | 0.13% | -0.36% | -0.92% | 0.39% | -0.77% | -1.47% | -1.71% | -1.54% | -1.59% | 0.19% | -0.6% | -1.65% | 0.19% | 0.09% | 0.96% | 1.76% | 1.62%
CCS(=O)(=O)c1ccc(OC)c(Nc2ncc(-c3cccc(OC)c3)o2)c1 | 1.14% | 1.07% | 1.26% | 1.39% | 5.21% | 0.07% | -1.05% | -0.85% | 1.66% | 2.11% | 3.87% | 1.8% | 3.38% | 1.22% | 0.3% | 0.6% | 2.93% | 2.32% | 4.41% | 2.35%
COc1ccc(-c2nn3ncccc3c2-c2ccnc(Nc3cccc(C(F)(F)F)c3)n2)cc1 | -0.15% | 2.04% | 2.61% | 0.27% | 1.31% | 1.46% | 2.39% | 0.87% | 0.72% | 2.97% | 1.55% | 0.94% | -0.08% | 1.65% | 0.8% | 1.35% | 2.07% | 3.56% | 3.79% | 1.6%
Cc1ccc(O)cc1Nc1ccnc2ccc(S(C)(=O)=O)cc12 | 1.13% | 3.25% | 11.9% | 1.78% | 11.2% | 1.93% | 4.87% | 2.56% | 6.46% | 0.83% | 4.87% | 3.04% | 1.3% | 3.39% | 7.6% | 2.21% | 4.59% | 5.19% | 24.7% | 7.07%
COc1cccc(-n2nc(C)c3c(N/N=C(\C)c4ccncc4)ncnc32)c1 | 2.62% | 0.69% | -0.34% | -0.84% | -1.11% | 0.03% | -2.45% | -0.66% | -5.32% | 1.51% | -0.03% | -1.18% | -0.8% | -0.03% | -0.11% | 0.75% | 0.46% | 0.01% | 0.3% | 0.82%
Nc1ccc(C#Cc2cncnc2Nc2ccc(OCc3cccc(F)c3)c(Cl)c2)cc1 | -0.28% | 3.59% | 2.77% | 0.42% | 1.03% | 1.2% | 2.03% | 4.79% | 2.72% | -0.9% | 1.26% | 1.82% | 1.53% | 1.3% | 1.13% | 0.84% | 0.6% | 4.09% | 3.44% | 3.76%
Cc1cc(O)cc(C)c1/C=C/c1cncc(C(=O)N(C)C)c1 | 4.18% | 1.98% | 0.93% | 0.28% | 1.71% | 0.67% | 1.26% | 3% | 4.61% | 1.75% | 4.07% | 0.51% | 1.32% | 0.96% | 0.78% | 0.19% | 3% | 1.61% | 2.79% | -2.38%
Nc1nccc(-c2c(-c3ccc(F)cc3)nn3cc(C(F)(F)F)ccc23)n1 | -0.37% | 0.74% | 2.17% | 0.05% | 1.25% | -1.02% | 0.52% | -1.68% | 1.15% | -1.38% | -0.26% | -0.75% | -1.18% | -0.19% | -0.16% | -0.91% | 2.07% | 0.77% | 3.05% | 1.62%
CN(C)c1cc2c(Nc3ccc4c(cnn4Cc4ccccc4)c3)ncnc2cn1 | 2.47% | 1.45% | 1.92% | -0.01% | 0.82% | 0.49% | 1.62% | -1.26% | 1.17% | 0.1% | -1.38% | 0.79% | 1.74% | 0.5% | 0.28% | 0.51% | 0.93% | 2.68% | 5.12% | 3.3%
O=C1Nc2ccccc2/C1=C/Nc1ccc2[nH]c(=O)[nH]c2c1 | 9.34% | 2.27% | 4.1% | 0.57% | 2.34% | 0.19% | 4.33% | 3.3% | 3.84% | 2.03% | 4.72% | 1.72% | 0.7% | 2.03% | 4.75% | 1.79% | 2.19% | 4.45% | 16.5% | 5.28%

Source: ChEMBL document CHEMBL1961873, “Compounds: GSK PKIS; Assays: Nanosyn kinase panel” (2012)
